Here are results for 40 molecules from PubChem BioAssay AID1558 (National Center for Advancing Translational Sciences (NCATS), 2009).

Where “and” joins values, the source holds several entries; their conditions need not be identical. Identical values can stand only once. Records with an inconclusive call do not appear. Calls of active or inactive are those of the source. Calls follow the shape of the dose curve; as a rule, active = well fitted inhibition curve with a large enough effect; inconclusive = small, poorly fitted or top-dose-only effect; inactive = flat fitted curve, though single readings scatter.

Chain of Microtubule-associated protein tau (Homo sapiens) (P10636 561-689 P618L limits assumed): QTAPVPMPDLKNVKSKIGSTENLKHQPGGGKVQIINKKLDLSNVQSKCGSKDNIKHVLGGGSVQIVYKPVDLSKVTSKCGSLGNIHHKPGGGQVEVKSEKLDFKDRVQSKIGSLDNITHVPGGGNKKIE

The assay has as its target Microtubule-associated protein tau (Homo sapiens) (UniProt P10636). As to the kind of experiment: Confirmation Concentration-Response Assay for Inhibitors of Tau Fibril Formation, Thioflavin T Binding. The note with it: recombinant tau K18 P301L (four-repeat tau fragment) heparin fibrillization, ThT fluorescence; series mostly up to 100 µM; activity change, negative = inhibition: at the top concentration. The source says: NIH Molecular Libraries Probe Production Network [MLPCN] NIH Chemical Genomics Center [NCGC] MLPCN Grant: X01 MH083262-01 Assay Provider: Carlo Ballatore, University of Pennsylvania NCGC Assay Overview: The microtubule-associated protein tau is an abundant protein in the axons of neurons that stabilizes microtubules. With its ability to modulate microtubule dynamics, tau contributes directly or indirectly, to key structural and regulatory cellular functions. Particularly important is the influence tau exerts on axonal transport, which allows signaling molecules, trophic factors and other essential cellular constituents to travel along the axons. Under pathological conditions, tau becomes sequestered into insoluble aggregates called neurofibrillary tangles. This phenomenon is believed to have pathological consequences by promoting axonal transport deficits that ultimately lead to synaptic dysfunction and neuronal loss. To identify inhibitors of tau aggregation, a heparin-induced tau fibril formation assay was used that employed a recombinantly expressed fragment of tau, K18 (Q242-E372), bearing a P301L mutation (Gustke et al. 1994; Hong et al. 1998). This assay monitors tau fibrillization by Thioflavin T (ThT) fluorescence. Gustke, N., B. Trinczek, et al. (1994). "Domains of tau protein and interactions with microtubules." Biochemistry 33(32): 9511-22. Hong, M., V. Zhukareva, et al. (1998). "Mutation-specific functional impairments in distinct tau isoforms of hereditary FTDP-17." Science 282(5395): 1914-7. Li, W. and V. M. Lee (2006). "Characterization of two VQIXXK motifs for tau fibrillization in vitro." Biochemistry 45(51): 15692-701. von Bergen, M., S. Barghorn, et al. (2001). "Mutations of tau protein in frontotemporal dementia promote aggregation of paired helical filaments by enhancing local beta-structure." J Biol Chem 276(51): 48165-74.
For screening, 2 uL/well human K18 P301L (15 uM unlabeled and 0.24 uM Alexa 594-labeled tau, final concentrations) in reagent buffer (100 mM sodium acetate pH 7) was dispensed into black solid 1536-well plates (Grenier) using a solenoid-based dispenser. Following transfer of 23 nL compound or DMSO vehicle by a pin tool, 2 uL/well heparin (20 uM final concentration) in reagent buffer was added and the plate centrifuged 15 s at 1000 RPM. Plates were incubated 6 hr at 37 C and then 1 uL/well ThT (30 uM final concentration) was added. After a 1 hr ambient incubation, the plates were read by an Envision (Perkin Elmer) to monitor ThT fluorescence (450/8 nm excitation and 510/23 nm emission). Keywords: NIH Roadmap, MLPCN, MLI, MLSMR, NCGC, qHTS, tau, tauopathies, Alzheimer's disease, fibril, neurodegeneration, aggregation
As to `Nc1scc2c(C(=O)N3CCOCC3)nn(-c3ccccc3)c(=O)c12`, the Potency is 11.2 µM (active). Regarding `CCN(CC)c1ccc2oc(=O)c(C)nc2c1`, the Potency was 10 µM (active). On to `O=C(Cc1ccccc1)Nc1sc2c(c1C(=O)Nc1cccc(Cl)c1)CCCC2`, for which the “activity change, negative = inhibition” value was -11.2% [at 57.1 µM] (inactive). In the case of `CCOC(=O)c1ccc(S(=O)(=O)Nc2nc3cc(S(=O)(=O)NC4=NCCCCC4)ccc3s2)cc1`, the Potency is 10 µM (active). As for `COc1ccc(Cl)cc1NC(=O)c1c(NCc2sccc2C)sc2c1CCCC2`, the Potency is 1 µM (active). `CCOC(=O)c1nn(-c2ccc(OC)cc2)c(=O)c2c(NC(=O)Cc3ccccc3)scc12`: the “activity change, negative = inhibition” value is -28.9% [at 57.1 µM] (inactive).

For the molecule `Nc1scc2c(C(=O)NCc3ccccc3)nn(-c3ccccc3)c(=O)c12`, the Potency is 7.08 µM (active). Take `Cc1ccc(NC(=O)c2c(NC(=O)Cc3ccccc3)sc3c2CCCC3)cc1`: the “activity change, negative = inhibition” value is -10.5% [at 57.1 µM] (inactive). On to `COc1ccc(NC(=O)Cn2cc(S(=O)(=O)N3CCN(c4ccccc4F)CC3)c3ccccc3c2=O)cc1Cl`, for which the “activity change, negative = inhibition” value is 5.9% (inactive). On to `Cc1ccc(N2C(=O)SC(Cc3ccccc3)C2=O)cc1` (stereo not given), for which the “activity change, negative = inhibition” value was -28.8% (inactive). Regarding `CN(C(=S)Nc1cccnc1)c1ccc(O)cc1`, the Potency is 10 µM (active).

For `O=C(O)CC1S/C(=N/N=C/c2ccc(-c3ccccc3[N+](=O)[O-])o2)NC1=O` (stereo not given), the Potency is 11.2 µM (active). Take `Nc1scc2c(C(=O)O)nn(-c3ccccc3)c(=O)c12`: the Potency was 6.31 µM (active). As for `COc1cccc(/C=C2/SC(=S)N(CC(=O)Nc3nnc(C)s3)C2=O)c1`, the “activity change, negative = inhibition” value is 4.72% [at 57.1 µM] (inactive). The same measure, in the same setting: the figure for `COc1ccc(CNC(=O)Cn2nc(C)n3cccc3c2=O)cc1` is -7.15% (inactive). Still for that read-out and setting: to `CC(=O)Nc1sc(C)c2cnn(-c3ccccc3)c(=O)c12` belongs -10.9% [at 57.1 µM] (inactive); to `COc1ccc(OC)c(NC(=O)c2c(NCc3cccs3)sc3c2CCCC3)c1`, -23.9% [at 57.1 µM] (inactive); to `O=C(NCc1cccnc1)C1CCN(S(=O)(=O)c2cccs2)CC1`, -16.8% (inactive).

With `COc1ccc2c(c1)c(CC(=O)Nc1ccc(C(C)=O)cc1)c(C)n2C(=O)c1ccc(Cl)cc1`, the “activity change, negative = inhibition” value was -18.6% (inactive). On the same count and under the same terms, the figure for `NC[C@@H](O)c1ccc(O)c(O)c1` is -8.35% (inactive). Still for that read-out and setting: the figure for `O=C(Nc1nc2ccc(S(=O)(=O)N3CCCC3)cc2s1)c1ccc(F)cc1` is 12.3% (inactive). With `CC(=O)Nc1nc(C)c(-c2csc(Nc3ccc(O)cc3)n2)s1`, the Potency was 15.8 µM (active).

On to `O=C(O)CC1S/C(=N/N=C/c2ccc(-c3ccc(Cl)cc3[N+](=O)[O-])o2)NC1=O` (stereo not given), for which the Potency was 1.58 µM (active). Take `Cn1cc(Cl)c(C(=O)Nc2cccc(Cl)c2Cl)n1`: the “activity change, negative = inhibition” value is -15.1% (inactive).

Consider `O=C(Nc1ccc(-c2nc3ccccc3o2)cc1)c1ccc(N2CCOCC2)c([N+](=O)[O-])c1`, for which the Potency was 1.12 µM (active). On to `O=C(Cc1ccccc1)Nc1sc2c(c1C(=O)Nc1ccc(Br)cc1)CCCC2`, for which the “activity change, negative = inhibition” value was 2.19% [at 57.1 µM] (inactive). As for `CCOC(=O)c1nn(-c2ccc(OC)cc2)c(=O)c2c(N)scc12`, the Potency was 631 nM (active) and 3.16 µM (active). Turning to `COC(=O)c1c(NC(=O)C(C)(C)C)sc2c1C(C(=O)OC)CC2` (stereo not given), the “activity change, negative = inhibition” value is -17.1% (inactive). As for `COc1ccc2[nH]c(=O)c(CNc3ccccc3OC)cc2c1`, the Potency is 25.1 µM (active). `O=C(Nc1nnc(S(=O)(=O)Nc2ccccc2)s1)C1CCCCC1`: the “activity change, negative = inhibition” value is -17.4% (inactive).

On to `COc1ccc(-n2nc(C(=O)O)c3csc(N)c3c2=O)cc1`, for which the Potency is 1 µM (active). Take `Cc1ccc(NCc2cc3cc4c(cc3n(CC(=O)Nc3ccc(C)cc3)c2=O)OCCO4)cc1`: the “activity change, negative = inhibition” value is -0.6% (inactive). For `CC(C)c1ccc(NS(=O)(=O)c2ccc3[nH]cc(C(=O)NCCc4ccccc4)c(=O)c3c2)cc1`, the “activity change, negative = inhibition” value is 7.6% (inactive). As for `S=C1Cc2ccccc2N1`, the Potency was 0.631 µM (active). Still for that read-out and setting: to `CCOC(=O)c1nn(-c2ccccc2)c(=O)c2c(N)scc12` belongs 3.98 µM (active) and 7.94 µM (active). Turning to `CCOC(=O)c1nn(-c2ccccc2)c(=O)c(C#N)c1C`, the “activity change, negative = inhibition” value was -7.32% [at 57.1 µM] (inactive). As to `Oc1ccccc1CNc1cccc2cccnc12`, the Potency is 39.8 µM (active). Regarding `O=C(Cc1ccccc1)Nc1sc2c(c1C(=O)Nc1ccc(Cl)cc1)CCOC2`, the “activity change, negative = inhibition” value was -11.4% [at 57.1 µM] (inactive).

Regarding `CCOC(=O)c1nn(-c2cccc(C(F)(F)F)c2)c(=O)c2c(N)scc12`, the Potency was 0.891 µM (active). Regarding `O=S(=O)(c1ccc(NC(=S)N/N=C/c2ccc(N3CCOCC3)cc2)cc1)N1CCOCC1`, the “activity change, negative = inhibition” value was -9.1% (inactive).
